Assay [1] can be described thus: Nuclear factor erythroid 2-related factor 2/antioxidant responsive element (Nrf2/ARE) small molecule agonists: qHTS cell viability counter screen in human keratinocytes (AID 1919968; active means well fitted curve in the direction sought with a large enough effect in the repeat runs; an effect the other way counts as inactive or inconclusive; further: nearly all actives have a fitted effect of over 55% in size). The essentials:
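Parallel cytotoxicity read: KeratinoSens HaCaT cells, compound treatment 23 h, viability by CellTiter-Fluor fluorescence 1 h post-reagent.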
For orientation: Quantitative high-throughput screening tests each substance at several concentrations.

The nature of assay [2]: Nuclear factor erythroid 2-related factor 2/antioxidant responsive element (Nrf2/ARE) small molecule agonists: luciferase reporter gene qHTS assay in human keratinocytes (AID 1919969). Further: nearly all actives have a fitted effect of over 35% in size. On the technique in general: In a reporter assay the amount or activity of a reporter protein is the signal.
The target in assay [3] is Gonadotropin-releasing hormone receptor (Homo sapiens) (UniProt P30968). Kind of assay: Human gonadotropin-releasing hormone receptor (GnRHR) small molecule agonists, calcium flux assay in GnRHR-HEK293 cells (AID 1920063). Further: nearly all actives have a fitted effect of over 35% in size. An outline of the steps: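 Calcium flux, agonist mode, human GnRHR stably integrated in HEK293; dye 1 h at 37 C before compound; Ex/Em=480/540 kinetic read, 3 min; 15 concentrations, triplicate.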
Sequence of Gonadotropin-releasing hormone receptor (Homo sapiens) (P30968 whole entry, looked up): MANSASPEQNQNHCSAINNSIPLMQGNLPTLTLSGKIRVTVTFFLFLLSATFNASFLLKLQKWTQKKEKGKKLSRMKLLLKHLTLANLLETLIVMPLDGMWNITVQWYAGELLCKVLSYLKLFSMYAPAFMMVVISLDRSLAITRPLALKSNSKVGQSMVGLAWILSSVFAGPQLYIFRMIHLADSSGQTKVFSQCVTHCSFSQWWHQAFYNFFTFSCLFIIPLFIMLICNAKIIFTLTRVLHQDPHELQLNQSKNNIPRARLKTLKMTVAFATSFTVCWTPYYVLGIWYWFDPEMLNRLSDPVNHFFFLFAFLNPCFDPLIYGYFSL

The target of assay [4] is KiSS-1 receptor (Homo sapiens) (UniProt Q969F8). Kind of assay: Human kisspeptin (KISS1R) small molecule agonists, calcium flux assay in KISS1R-HEK293 cells (AID 1920064; active means well fitted curve in the direction sought with a large enough effect in the repeat runs; an effect the other way counts as inactive or inconclusive). The essentials:
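Triplicate 15-concentration series were applied to dye-loaded human KISS1R HEK293 cells, and agonist-evoked calcium fluorescence was captured for 3 min.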
For orientation: Calcium assays in cells follow changes in intracellular calcium, usually with a dye or a luminescent sensor.

Assay [5] is described as follows: G protein-coupled receptor (GPCR) small molecule agonists, calcium flux assay: HEK293 wild type cell line counter screen (AID 1920065). The essentials:
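Non-specific calcium responders were flagged by adding DMSO-dissolved compounds to dye-loaded cells and reading 480/540 nm fluorescence each second for 3 min; ATP served as positive control.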

Assay [6] is described as follows: p53 small molecule agonists, cell-based qHTS assay with human liver microsomes (AID 1963577).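 Further: p53 response element beta-lactamase reporter cells with liver microsomes plus NADPH.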 The essentials:
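16 h, 37 C exposure of p53RE-bla cells to compounds with human liver microsomes and NADPH (0.5 mg/mL final each); detection via LiveBLAzer mixture, 2 h dark at room temperature.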

A short description of assay [7]: p53 small molecule agonists, cell-based qHTS assay with rat liver microsomes (AID 1963578). The essentials: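 With rat liver microsomes and NADPH present (0.5 mg/mL final each), p53RE-bla cells are treated with compound for 16 h at 37 C. LiveBLAzer detection mixture is then applied for 2 h at room temperature in the dark.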
The nature of assay [8]: p53 small molecule agonists, cell-based qHTS assay with human liver microsomes: qHTS cell viability counter screen (AID 1963579). Further: nearly all actives have a fitted effect of over 45% in size. An outline of the steps:
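In this multiplexed counter screen, the reporter plates were subsequently treated with CellTiter-Glo so that cell viability, reflected by luminescence, could be recorded for p53RE-bla cells dosed 16 h with compounds under microsomal activation (HLM and NADPH).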

The nature of assay [9]: p53 small molecule agonists, cell-based qHTS assay with rat liver microsomes: qHTS cell viability counter screen (AID 1963580). Further: nearly all actives have a fitted effect of over 45% in size. The essentials: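 Cytotoxicity counter screen: intracellular ATP measured by CellTiter-Glo luminescence in the same wells as the beta-lactamase reporter read, on HCT-116 p53RE-bla cells exposed 16 h at 37 C to compounds with rat liver microsomes and NADPH, each 0.5 mg/mL final.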

A short description of assay [10]: p53 small molecule agonists, cell-based qHTS assay: qHTS cell viability counter screen (AID 1963581). Further: nearly all actives have a fitted effect of over 45% in size. The essentials: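 Multiplexed with the reporter read, a CellTiter-Glo step (30 min, room temperature) gauges ATP-based viability of HCT-116 p53RE-bla cells after 16 h compound incubation at 37 C.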
A short description of assay [11]: p53 small molecule agonists, cell-based qHTS assay (AID 1963582; active means well fitted activation curve with a large enough effect in the signal ratio in the repeat runs, not every such curve was filed as active; the % refers to the signal ratio). An outline of the steps:
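Beta-lactamase reporter cells (p53RE-bla) treated with compounds for 16 h at 37 C; FRET substrate, 2 h, room temperature; fluorescence intensity.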

The target in assay [12] is 5-hydroxytryptamine receptor 2A (Homo sapiens) (UniProt P28223). The assay is described as follows: 5-hydroxytryptamine receptor 2A (HTR2A) small molecule antagonists, cell-based qHTS assay (AID 1963586). Further: nearly all actives have a fitted effect of over 45% in size. Further: potency means the concentration at half of the fitted maximal effect. The essentials:
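CHO cells stably expressing human HTR2A were plated for 18 h at 37 C, then loaded with calcium dye for 1 h. Compounds were preincubated 5 min at room temperature before DOI (4 nM solution) was added. Kinetic fluorescence was read for 3 min.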

For assay [13] the target is unchanged. The assay is described as follows: 5-hydroxytryptamine receptor 2A (HTR2A) small molecule agonists, cell-based qHTS assay (AID 1963587). Further: nearly all actives have a fitted effect of over 30% in size. An outline of the steps:
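CHO cells stably expressing human HTR2A, plated 18 h, loaded with calcium dye 1 h at 37 C. Agonist mode: compounds added and intracellular calcium fluorescence recorded kinetically for 2 min at 1 sec intervals.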

Assay [14] concerns the target Muscarinic acetylcholine receptor M1 (Homo sapiens) (UniProt P11229). Kind of assay: Cholinergic receptor muscarinic 1 (CHRM1) small molecule agonists, cell-based qHTS assay (AID 1963589). Further: nearly all actives have a fitted effect of over 35% in size. An outline of the steps:
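qHTS, 15-point titration, 3 independent runs: compounds pin-transferred onto dye-loaded CHRM1-CHO cells (human M1), calcium fluorescence followed every second to detect agonism.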

Assay [15] is described as follows: cAMP Responsive Elements (CRE) small molecule agonists, cell-based qHTS assay (AID 1963590). An outline of the steps: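 Quantitative HTS for CRE agonists: HEK 293T CRE-bla cells, overnight plating, 3 h compound incubation at 37 C/5% CO2, then 2 h room-temperature LiveBLAzer B/G FRET substrate loading.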
Assay [16] in a line: cAMP Responsive Elements (CRE) small molecule antagonists, cell-based qHTS assay (AID 1963591; active means well fitted inhibition curve with a large enough effect in the signal ratio in the repeat runs, not every such curve was filed as active; the % refers to the signal ratio). An outline of the steps: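 Fluorescence intensity from cleaved LiveBLAzer B/G substrate (2 h, room temperature) quantified CRE-bla activity in HEK 293T cells exposed 3 h to compound with 0.25 uM final NKH477.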
In assay [17] the target is D(2) dopamine receptor (Homo sapiens) (UniProt P14416). The assay is described as follows: Dopamine D2 receptor (DRD2) small molecule antagonists, cell-based qHTS assay (AID 1963595; active means well fitted inhibition curve with a large enough effect in the signal ratio in the repeat runs, with a control signal flat; the % refers to the signal ratio). The essentials: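 Antagonist mode in DRD2-HEK293 cells: after compound addition with 0.1 mM Ro20-1724, cells received quinpirole (12 nM) and NKH477 (200 nM) for 30 min at room temperature; HTRF cAMP read after 1 h detection.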
Sequence of D(2) dopamine receptor (Homo sapiens) (P14416 whole entry, looked up): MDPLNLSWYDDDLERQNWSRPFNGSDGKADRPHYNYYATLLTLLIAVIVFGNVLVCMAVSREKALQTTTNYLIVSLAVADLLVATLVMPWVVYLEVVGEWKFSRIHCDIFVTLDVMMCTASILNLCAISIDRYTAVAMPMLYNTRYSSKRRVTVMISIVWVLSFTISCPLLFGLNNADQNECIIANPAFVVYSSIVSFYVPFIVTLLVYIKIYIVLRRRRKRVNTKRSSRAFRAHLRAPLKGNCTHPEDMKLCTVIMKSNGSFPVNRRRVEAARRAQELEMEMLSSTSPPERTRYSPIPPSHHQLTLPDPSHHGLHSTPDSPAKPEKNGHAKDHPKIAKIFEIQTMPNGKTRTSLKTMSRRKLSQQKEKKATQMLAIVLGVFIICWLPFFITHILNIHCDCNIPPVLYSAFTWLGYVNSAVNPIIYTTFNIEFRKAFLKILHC

Assay [18] addresses Beta-2 adrenergic receptor (Homo sapiens) (UniProt P07550). Kind of assay: Adrenergic beta2 receptor (ADRB2) small molecule antagonists, cell-based qHTS assay (AID 1963592). Further: series mostly up to about 92 µM; nearly all actives have a fitted effect of over 50% in size. An outline of the steps: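 Assay format: CHO-ADRB2 cells, 18-20hr seeding at 37C/5% CO2, then compound plus 1nM isoproterenol agonist mix for 0.5hr RT. Homogeneous time-resolved fluorescence cAMP detection after 1hr, expressed as 665/615 nm ratio.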

The target of assay [19] is D(2) dopamine receptor (Homo sapiens) (UniProt P14416). The assay is described as follows: Dopamine D2 receptor (DRD2) small molecule agonists, cell-based qHTS assay (AID 1963594). Further: nearly all actives have a fitted effect of over 35% in size. The essentials:
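HEK293 cells stably expressing human DRD2, pre-treated with PDE inhibitor Ro20-1724 (0.1 mM final) and compound 10 min at room temperature, then stimulated with NKH477 (200nM […]) for 30 min. cAMP read by HTRF (665/620 nm).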

Molecules are shown by their SMILES. A number with no mark means an inactive call. Results filed as inconclusive are left out. The source made the active and inactive calls. Unless noted, the call rests on the fitted dose curve.

Sequence of KiSS-1 receptor (Homo sapiens) (Q969F8 whole entry, looked up): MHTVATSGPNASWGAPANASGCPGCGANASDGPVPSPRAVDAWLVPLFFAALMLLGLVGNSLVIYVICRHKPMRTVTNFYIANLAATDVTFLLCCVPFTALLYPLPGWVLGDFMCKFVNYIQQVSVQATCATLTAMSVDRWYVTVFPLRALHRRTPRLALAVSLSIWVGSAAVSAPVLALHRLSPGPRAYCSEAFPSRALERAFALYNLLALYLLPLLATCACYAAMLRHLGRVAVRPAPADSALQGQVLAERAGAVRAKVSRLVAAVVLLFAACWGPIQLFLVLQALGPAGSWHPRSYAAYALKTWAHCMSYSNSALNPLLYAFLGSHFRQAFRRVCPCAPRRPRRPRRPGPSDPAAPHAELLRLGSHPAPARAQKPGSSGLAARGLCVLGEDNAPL
Sequence of Muscarinic acetylcholine receptor M1 (Homo sapiens) (P11229 whole entry, looked up): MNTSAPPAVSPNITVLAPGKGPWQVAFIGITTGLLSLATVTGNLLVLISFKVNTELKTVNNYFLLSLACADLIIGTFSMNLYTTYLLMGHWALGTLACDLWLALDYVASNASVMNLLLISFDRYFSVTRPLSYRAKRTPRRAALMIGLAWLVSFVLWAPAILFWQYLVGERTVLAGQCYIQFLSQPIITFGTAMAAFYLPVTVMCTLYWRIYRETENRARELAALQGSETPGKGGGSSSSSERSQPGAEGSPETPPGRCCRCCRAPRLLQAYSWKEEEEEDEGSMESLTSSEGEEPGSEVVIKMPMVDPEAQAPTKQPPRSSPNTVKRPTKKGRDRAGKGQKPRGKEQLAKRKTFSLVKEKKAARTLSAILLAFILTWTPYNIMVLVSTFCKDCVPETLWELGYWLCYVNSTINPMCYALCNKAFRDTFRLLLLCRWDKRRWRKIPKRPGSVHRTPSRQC
Sequence of Beta-2 adrenergic receptor (Homo sapiens) (P07550 whole entry, looked up): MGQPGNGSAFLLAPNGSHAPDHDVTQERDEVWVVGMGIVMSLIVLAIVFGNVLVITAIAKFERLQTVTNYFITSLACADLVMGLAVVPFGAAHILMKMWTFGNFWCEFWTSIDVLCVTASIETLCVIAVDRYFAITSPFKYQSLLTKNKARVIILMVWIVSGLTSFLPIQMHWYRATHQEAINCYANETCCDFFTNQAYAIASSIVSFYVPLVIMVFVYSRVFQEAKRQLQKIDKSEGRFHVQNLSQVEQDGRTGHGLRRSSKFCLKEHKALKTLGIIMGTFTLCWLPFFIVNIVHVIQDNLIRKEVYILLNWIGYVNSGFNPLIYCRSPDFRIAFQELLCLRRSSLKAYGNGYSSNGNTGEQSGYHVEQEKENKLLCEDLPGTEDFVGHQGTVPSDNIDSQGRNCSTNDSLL
Sequence of 5-hydroxytryptamine receptor 2A (Homo sapiens) (P28223 whole entry, looked up): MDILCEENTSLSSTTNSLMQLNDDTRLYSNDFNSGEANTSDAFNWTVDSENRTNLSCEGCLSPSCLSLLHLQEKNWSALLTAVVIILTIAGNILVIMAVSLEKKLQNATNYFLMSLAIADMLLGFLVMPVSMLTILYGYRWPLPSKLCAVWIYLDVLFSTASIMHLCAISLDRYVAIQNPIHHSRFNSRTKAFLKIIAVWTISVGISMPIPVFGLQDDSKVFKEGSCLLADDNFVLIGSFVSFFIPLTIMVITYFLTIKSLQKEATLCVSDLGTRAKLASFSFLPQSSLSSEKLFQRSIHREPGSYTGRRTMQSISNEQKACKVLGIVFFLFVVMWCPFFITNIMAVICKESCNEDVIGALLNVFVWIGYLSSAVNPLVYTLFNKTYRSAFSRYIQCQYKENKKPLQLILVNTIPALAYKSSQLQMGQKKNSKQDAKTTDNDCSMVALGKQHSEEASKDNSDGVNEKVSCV

In the case of `CC(C(O)c1ccc(O)cc1)N1CCC(Cc2ccccc2)CC1` (stereo unspecified), the Potency result in assay [1], in assay [2], in [3], in assay [6], in [7] and in [8] was “inactive” in each case. Also, the Potency result in assay [9], in [10], in [11], in assay [13], in assay [14] and in assay [15] was “inactive” in each case. The Potency entry in assay [16] and in assay [17] was “inactive” throughout. For the same molecule, the outcome in assay [4] and in assay [5] was inactive. Also, the Potency in [12] was 16.3 µM (active).
As to `Cc1cccc(C(=O)O)c1[N+](=O)[O-]`, the Potency entry in [1], in assay [2], in assay [3], in [6], in [7] and in [8] was “inactive” throughout. For the same molecule, the Potency entry in assay [9], in [10], in assay [11], in assay [12], in assay [13] and in assay [14] was “inactive” in each case. Further, the Potency entry in [15], in assay [16], in assay [18], in assay [19] and in [17] was “inactive” in each case. Also, the result in [4] and in assay [5] was inactive.
With `OC(CCN1CCCCC1)(c1ccccc1)c1ccccc1`, the Potency entry in assay [1], in [2], in assay [3], in assay [6], in assay [7] and in [8] was “inactive” each time. Further, the Potency entry in assay [9], in assay [10], in assay [11], in assay [12], in assay [13] and in [14] was “inactive” each time. The Potency entry in assay [15], in assay [16], in assay [18], in assay [19] and in assay [17] was “inactive” throughout. Moreover, the result in [4] and in assay [5] was inactive.
With `Cc1ccc(/C=N/n2c(-c3ccccc3)csc2=S)cc1`, the Potency entry in assay [1], in [2], in assay [3], in assay [6], in [7] and in assay [8] was “inactive” throughout. For the same molecule, the Potency entry in [9], in [10], in assay [11], in assay [12], in assay [13] and in assay [14] was “inactive” each time. Moreover, the Potency entry in assay [15], in assay [16], in assay [18], in assay [19] and in assay [17] was “inactive” each time. Further, the result in [4] and in assay [5] was inactive.
As to `CC(C)C(=O)OCC(C)(C)C(O)C(C)C` (stereo unspecified), the Potency result in assay [1], in assay [2], in assay [3], in assay [6], in [7] and in assay [8] was “inactive” throughout. Further, the Potency result in [9], in assay [10], in [11], in [12], in [13] and in assay [14] was “inactive” in each case. Also, the Potency entry in assay [15], in [16], in assay [18], in [19] and in assay [17] was “inactive” in each case. The result in [4] and in assay [5] was inactive.
In the case of `N#C/C(=C1\SCC(c2ccccc2Cl)S1)n1ccnc1` (stereo unspecified), the Potency result in assay [1], in assay [2], in [3], in assay [6], in assay [7] and in assay [8] was “inactive” throughout. The Potency result in [9], in assay [10], in assay [11], in assay [12], in [13] and in assay [14] was “inactive” in each case. The Potency entry in assay [15], in assay [16], in [18] and in assay [17] was “inactive” in each case. Besides, the outcome in [4] and in [5] was inactive.

For the origin of these results see PubChem BioAssay (Tox21).
